About 83,000 compounds went through this panel and 20% of them were active in at least one assay; those are over-represented in the sample as a whole.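 Each cell line was grown in a 96-well plate and treated with one concentration of compound for 48 hours. Values below 10 were considered active.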 Calls of active or inactive are those of the source.
System: HOP-62 NSCLC
Test: NCI-60 one-dose screen, 48 h (100 = growth as untreated, 0 = no growth, -100 = all killed)
Conditions: 10 µM unless noted
Experimental: Growth inhibition of the HOP-62 human Non-Small Cell Lung tumor cell line is measured as a screen for anti-cancer activity. Cells are grown in 96 well plates and exposed to the test compound for 48 hours. Compounds are tested at a single concentration, which is 10^-5 M for most compounds. The reported endpoint is percent growth (GI% or GIPRCNT), where numbers from 0 - 100% represent growth inhibition, and numbers from -100% - 0 represent cell death. For example, a value of 40 represents 60% growth inhibition. A value of 0 means no net growth occurred over the course of the experiment. A value of -40 indicates 40% of cells at the beginning of the experiment died by the end of the experiment. A value of -100 means all cells are dead at the end of the experiment.
NCI-60 Human Tumor Cell Lines Screen was performed using the standard one-dose NCI protocol, which is described in more detail at https://dtp.cancer.gov/discovery_development/nci-60/default.htm.
Compounds with GIPRCNT values below 10 were considered active. Activity score was based on GIPRCNT using the following formula: […]
Score is 0 for GIPRCNT values of 100 or above, 50 for GIPRCNT values of 0, and 100 for GIPRCNT values of -100.

SMILES	growth
COc1ccc(-c2nn(-c3ccc(NC(=O)Nc4ccc(Cl)c(C(F)(F)F)c4)cc3)cc2-c2ccncc2)cc1Cl	-0.289% (active)
CCCCn1c(-c2cccc(OC)c2)nc2cc(OC)c(OC)cc2c1=O	45.7% (inactive)
O=C(CSc1nnc(-c2cc3c([nH]c4ccccc43)c(-c3cccc(O)c3)n2)n1-c1ccccc1)c1ccccc1	59.3% (inactive)
CCC(N)(C(=O)O)c1ccc(F)cc1 (stereo not given)	104% (inactive)
Cc1cn(-c2cc(C(=O)Nc3cccc(-n4ccc5c(NC(=O)c6ccccc6)nccc54)c3)cc(C(F)(F)F)c2)cn1	31.5% (inactive)
CCCC(=O)Oc1ccc(/C(=C(\C)c2ccc(Cl)cc2)c2ccc(OCCN(CC)CC)cc2)cc1	-57.1% (active)
O=C(Nc1cccc(-n2ccc3c(NC(=O)c4ccccc4)nccc32)c1)Nc1ccc(Cl)c(C(F)(F)F)c1	33.4% (inactive)
CCC1CN2C(=N1)c1ccccc1-c1cc(Cl)ccc12 (stereo not given)	5.88% (active)
CCc1c(C)c2cc3nc(NCc4ccccc4)oc3c(C)c2oc1=O	73.7% (inactive)
Cc1ccc(-c2cn3cc([N+](=O)[O-])ccc3n2)cc1	91.4% (inactive)
Cc1cn([C@]2(CF)O[C@H](CO)C2C)c(=O)[nH]c1=O (stereo not given in full)	62.8% (inactive)
C#C[C@H](O)/C=C/CCCCCCC#C[C@H](O)CC[C@@H](O)C#CCCCCCC/C=C/[C@@H](O)C#C	85.3% (inactive)
COc1cc2ncnc(Oc3ccc(NC(=O)Nc4ccc(C5(C#N)CCCC5)cc4)c4ccccc34)c2cc1OC	41.5% (inactive)
Cn1c2ccccc2c2ssc(=S)c21	110% (inactive)
C=CCOc1ccc(/C(Cl)=N/N=C(\Cl)c2cc(OC)c(OC)c(OC)c2)cc1	79.7% (inactive)
CCCCOc1nc2ccc(Cl)cc2cc1/C=C/C(=O)/C=C/c1ccc(Cl)cc1	101% (inactive)
CN(C)c1ncc(C#Cc2c(F)cccc2F)c2ccccc12	88.1% (inactive)
OC(COc1ccccc1Cl)CN1CCN(c2ccc(Cl)cc2)CC1 (stereo not given)	108% (inactive)
COc1ccccc1S(=O)(=O)Nc1ccc2c3c(cc(-c4ccoc4)nc13)C(=O)N2C	52.6% (inactive)
C=C1C(=O)O[C@H]2[C@H]1CC/C(COC(=O)n1ccnc1C)=C\CC[C@@]1(C)O[C@@H]21	99.4% (inactive)

SMILES	growth
C[C@]12O[C@H]1[C@H](O)c1c(cc(O)c3c1C(=O)c1cccc(O)c1-3)C2=O	96.5% (inactive)
CCN(CC)CCC(C(=O)O)(c1ccccc1)c1ccccc1	86.5% (inactive)
O=C(/C=C/c1ccccc1)Oc1ccc(/C=C/c2cc(OC(=O)/C=C/c3ccccc3)cc(OC(=O)/C=C/c3ccccc3)c2)cc1	82.9% (inactive)
C#CCn1c(-c2cc(OC)c(OC)cc2Br)nc(-c2ccccc2)c1-c1ccccc1	72.8% (inactive)
COc1ccc(N)c(S)c1	90.5% (inactive)
COC(=O)c1ccc2c(c1)Oc1ccc(Cl)cc1-c1cc(C)nn1-2	37.6% (inactive)
Cc1[nH]n(C(=O)c2ccncc2)c(=O)c1N=Nc1ccc(S(=O)(=O)Nc2ccncn2)cc1	76.6% (inactive)
O=C(O)c1cc2ccccc2cc1Nc1ccccc1	82.3% (inactive)
COc1ccc(C(=O)Cn2cnc3c(Nc4cc(C(=O)Nc5ccc(N6CCN(CCO)CC6)cc5)ccc4C)ncnc32)cc1	97.3% (inactive)
c1ccc2c(c1)Oc1cccnc1-n1nccc1-2	104% (inactive)
COc1cc(-c2nc3sc(C)cn3c2/C=C2\C(=O)Nc3ccccc32)c(Br)c(OC)c1OC	26% (inactive)
COc1cc(/C=C/C(=O)c2c(C)n([O-])c3cc(C)c(C)cc3[n+]2=O)cc(OC)c1OC	74.6% (inactive)
CCC(CC(C)C)Nc1ccc(NC(CC)CC(C)C)cc1 (stereo not given)	105% (inactive)
CN(C)C(=O)Nc1nc2cc(Cl)c(Cl)cc2[nH]1	-38.6% (active)
CC(Cc1cccc(C(F)(F)F)c1)NCCOC(=O)c1ccccc1 (stereo not given)	102% (inactive)
COc1cc(NS(C)(=O)=O)ccc1Cc1c2ccccc2nc2ccccc12	-13.9% (active)
COc1ccc(/C=C/C(=O)c2ccc(NC(=O)CSc3nnc(-c4cc(OC)c(OC)c(OC)c4)o3)cc2)cc1	43.8% (inactive)
COc1ccc(SC2c3ccc(O)cc3Oc3nc(N)c(C#N)c(N)c32)cc1 (stereo not given)	64.4% (inactive)
Cc1ccccc1C[P+](c1ccccc1)(c1ccccc1)c1ccccc1	32.4% (inactive)
Nc1ncc(-c2ccc3ncnc(Nc4ccc(F)c(Cl)c4)c3c2)cn1	57.5% (inactive)
